A selection: hits, their analogues and other compounds. The true share with any hit is near 3.6%.
MITF act = activators of MITF-driven TRPM1 promoter reporter, primary screen, cell-based, SK-MEL-5, luciferase, single point | AID 588334, 2011 | activation, % at 12.5 µM | 300,000 tested, 0.75% active | SK-MEL-5 TRPM1-promoter luciferase, 24 h; % of positive control, neutral wells = 0;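 active = mean activation of at least 80% with every replicate also reaching 80%; inconclusive = mean reaches 80% but some replicate falls short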;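 also: 0% = neutral control wells and 100% = parthenolide positive control wells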
APOBEC3A inh = APOBEC3A ssDNA deaminase inhibitors, primary screen, selectivity assay for APOBEC3G inhibitor project, biochemical, FAM/TAMRA oligo cleavage fluorescence; DNA dC->dU-editing enzyme APOBEC-3A (Homo sapiens), P31941; recombinant A3A, FAM/TAMRA ssDNA deamination fluorescence; inhibition, % at 20 µM; 330,000 tested, 0.41% active; AID 493011, 2011;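 active = at least 40% inhibition at 20 µM here, with at most 30% in a related deaminase screen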;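 also: plate controls were A3A with DMSO for no effect and wells lacking A3A enzyme for full effect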
Target sequence (P31941 whole entry, looked up): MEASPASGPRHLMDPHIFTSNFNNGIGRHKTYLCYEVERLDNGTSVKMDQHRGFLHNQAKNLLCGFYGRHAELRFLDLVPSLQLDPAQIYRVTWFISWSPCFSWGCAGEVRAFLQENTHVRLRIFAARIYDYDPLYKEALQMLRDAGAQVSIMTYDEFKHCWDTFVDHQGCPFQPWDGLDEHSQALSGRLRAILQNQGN
esBAF inh = Bmi1 luciferase reporter increase in mESCs, primary screen, esBAF inhibitor project, mouse ES cells, Bmi1 luciferase knock-in, single point; 24 h; 100% = twice the neutral-well signal; reporter increase, % at 12.5 µM; 350,000 tested, 2% active; AID 602393, 2012; in the data active = activation above about 40%; inconclusive = no clear call, values can overlap the other calls;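 also: 0% = median of the plate's neutral control wells and 100% = double that signal; a rise in the Bmi1 reporter signal indicates esBAF inhibition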
PHOSPHO1 inh = PubChem AID 1565 | recombinant PHOSPHO1, absorbance phosphatase assay | inhibition, % at 13.3 µM | 290,000 tested, 1.1% active; in the data active = inhibition above about 60%
Wnt bcat act = Wnt/beta-catenin pathway activators, primary screen, cell-based, plate reader, single point. 300,000 tested, 1.2% active. Wnt/beta-catenin reporter cell assay, activator. activation, % at 9.35 µM. AID 743398, 2014; in the data active = activation above about 30%, passing the limit was not always enough; inconclusive = no clear call, values can overlap the other calls;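 also: 0% = neutral control wells and 100% = positive control wells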
A3G deaminase = APOBEC3G DNA deaminase inhibitors, primary screen, biochemical, fluorescence, single-stranded DNA substrate, uHTS. DNA dC->dU-editing enzyme APOBEC-3G (Homo sapiens), Q9HC16. recombinant A3G, ssDNA deamination FAM/TAMRA fluorescence. inhibition, % at 20 µM. 330,000 tested, 0.28% active. AID 493012, 2011;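 active = inhibition of at least 40% at 20 µM, with no more than 30% in the related APOBEC3A deaminase screen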;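 also: plate controls were DMSO wells with A3G for no effect and wells lacking A3G enzyme for full effect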
Target sequence (Q9HC16 whole entry, looked up): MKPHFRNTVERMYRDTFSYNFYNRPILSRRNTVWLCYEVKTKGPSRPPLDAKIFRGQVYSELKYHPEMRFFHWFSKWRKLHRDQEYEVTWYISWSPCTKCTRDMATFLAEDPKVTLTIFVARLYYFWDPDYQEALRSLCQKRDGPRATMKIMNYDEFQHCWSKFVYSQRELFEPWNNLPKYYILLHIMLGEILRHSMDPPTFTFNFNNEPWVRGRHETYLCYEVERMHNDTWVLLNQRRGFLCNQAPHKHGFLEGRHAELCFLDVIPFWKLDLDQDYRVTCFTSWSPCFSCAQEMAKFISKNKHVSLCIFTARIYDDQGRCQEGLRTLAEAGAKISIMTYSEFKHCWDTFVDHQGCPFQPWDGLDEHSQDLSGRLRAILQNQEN
Active calls of the source: *.

Screening CC1CC1C(=O)Nc1nc2ccc(S(C)(=O)=O)cc2s1 (stereo unspecified) returned MITF act 18.4, APOBEC3A inh 2.0, esBAF inh 9.5, PHOSPHO1 inh 6.5, Wnt bcat act 1.8 and A3G deaminase 1.9.
For O=C(NC(=S)Nc1cccc(O)c1)C1CCCCC1 the results were MITF act 55.0, APOBEC3A inh -4.7, esBAF inh 41.9*, Wnt bcat act -3.6 and A3G deaminase -1.5.
Cc1ccc(S(=O)(=O)N(C)C[C@H]2Oc3ccc(NC(=O)CCN4CCOCC4)cc3CC(=O)N([C@@H](C)CO)C[C@H]2C)cc1 was read as esBAF inh -2.1.
For C[C@H]1CN([C@@H](C)CO)S(=O)(=O)c2ccc(-c3cccc(C#N)c3)cc2O[C@@H]1CN(C)C(=O)c1cccnc1 the results were esBAF inh -10.7.
Screening CSc1ccccc1OCc1cc(C(=O)N2CCSCC2)no1 returned MITF act 133.5*, APOBEC3A inh 2.1, esBAF inh 69.5*, PHOSPHO1 inh 22.6, Wnt bcat act 26.5 and A3G deaminase -4.6.
Cc1ccnc(Nc2nc(-c3ccc(O)c(O)c3)cs2)c1 was read as APOBEC3A inh -5.1, esBAF inh 16.6, PHOSPHO1 inh 14.1, Wnt bcat act 8.2 and A3G deaminase 6.6.
O=C(Nc1ccccc1N1CCCC1)c1ccc(Br)o1 was read as MITF act 9.8, APOBEC3A inh -3.5, esBAF inh 3.4, PHOSPHO1 inh 14.4 and A3G deaminase -1.7.
Screening COc1ccccc1NC(=O)N[C@H]1C=C[C@@H](CC(=O)N2CCC(Cc3ccccc3)CC2)O[C@H]1CO returned esBAF inh 7.5.
`CCOCC(=O)Nc1c(C(=O)Nc2ccc3c(c2)OCCO3)oc2ccccc12` gave MITF act 94.6*, APOBEC3A inh 1.1, PHOSPHO1 inh 5.5, Wnt bcat act 15.4 and A3G deaminase -7.6.
For Cc1ccc2nc(-c3cccc(S(=O)(=O)N(C)C)c3)cn2c1 the results were MITF act inconclusive, APOBEC3A inh -2.5, esBAF inh 82.9*, PHOSPHO1 inh 47.6 and A3G deaminase -0.7.
For COCC(=O)N[C@H]1CC[C@@H](CC(=O)NCc2ccc(Cl)cc2)O[C@@H]1CO the results were esBAF inh 0.8.
c1ccc(-c2cc3cc4c(cc3cn2)OCO4)cc1 was read as MITF act 27.4, APOBEC3A inh -3.3, esBAF inh 30.2, Wnt bcat act 63.3* and A3G deaminase -8.4.
For COc1cccc(/C=N/Nc2ccccc2C(=O)O)c1O the results were MITF act 26.4, APOBEC3A inh -0.2, esBAF inh 4.0, Wnt bcat act 34.9* and A3G deaminase -6.9.
CC1CCC(NC(=O)c2ccc(Br)o2)CC1 (stereo unspecified) was read as esBAF inh 13.3 and Wnt bcat act 1.3.
Screening Cc1nn(C)cc1CN(C)C(=O)c1cc(COc2ccc(F)cc2F)on1 returned MITF act 7.6, APOBEC3A inh -1.3, esBAF inh -1.0, PHOSPHO1 inh 64.2*, Wnt bcat act -2.5 and A3G deaminase -4.2.
For CCN1C(=O)CC(N2CCN(c3ccc(Cl)cc3)CC2)C1=O (stereo unspecified) the results were MITF act -0.1, APOBEC3A inh -3.6, esBAF inh -3.8, PHOSPHO1 inh -33.3, Wnt bcat act -0.1 and A3G deaminase -4.4.
Screening CCCC#Cc1ccc2c(c1)O[C@H](CN(C)C(=O)c1cnccn1)[C@@H](C)CN([C@H](C)CO)S2(=O)=O returned esBAF inh -2.0.
Screening O=C(C[C@H]1C[C@H]2c3cc(NC(=O)NC4CCCCC4)ccc3O[C@H]2[C@@H](CO)O1)NCc1ccncc1 returned esBAF inh -2.8.
For COc1ccc(S(=O)(=O)Nc2ccc3c(c2)C(=O)N([C@@H](C)CO)C[C@@H](C)[C@@H](CN(C)S(=O)(=O)c2c(C)noc2C)OCCCC[C@@H](C)O3)cc1 the results were esBAF inh -2.6.
Screening COc1cc(C)ccc1OCc1cc(C(=O)N(Cc2c(C)nn(C)c2C)C2CC2)no1 returned MITF act 45.8, APOBEC3A inh -6.5, esBAF inh 60.7*, PHOSPHO1 inh 45.3, Wnt bcat act 26.2 and A3G deaminase -6.5.
Screening Fc1ccccc1CSc1ncnc2c1ncn2C1CCCCO1 (stereo unspecified) returned MITF act 88.7*, esBAF inh 38.5 and Wnt bcat act 47.6*.
`CNC[C@@H]1Oc2ccc(NS(=O)(=O)c3ccccc3)cc2CC(=O)N([C@H](C)CO)C[C@H]1C` gave esBAF inh -3.0.
Screening CCn1c(/C=C/c2c[nH]c3ccccc23)nc2ccccc2c1=O returned MITF act 113.6*, APOBEC3A inh -3.4, PHOSPHO1 inh 40.8, Wnt bcat act 8.9 and A3G deaminase -12.5.
Screening COc1ccc(-c2cc3cc(OC)c(OC)cc3cn2)cc1 returned MITF act 72.2, APOBEC3A inh 3.2, esBAF inh 67.6*, Wnt bcat act inconclusive and A3G deaminase -0.1.
For Fc1ccc(COc2ccc(-c3nnco3)cc2)c(Cl)c1 the results were MITF act 29.6, APOBEC3A inh -1.8, esBAF inh 32.9, PHOSPHO1 inh 35.9, Wnt bcat act 11.3 and A3G deaminase -8.6.
Screening CO[C@H]1CN(C)C(=O)c2ccc(NS(C)(=O)=O)cc2OC[C@@H](C)N(C(=O)C2CC2)C[C@H]1C returned esBAF inh -0.5.
Screening COc1ccccc1NC(=O)N1C[C@H](O)COC[C@@H]2O[C@@H](CC(=O)NCCc3ccccc3)CC[C@H]21 returned esBAF inh -5.2.
CN(C)C(=O)C[C@@H]1C=C[C@@H](NS(=O)(=O)c2ccccc2)[C@H](CO)O1 was read as esBAF inh 0.7.
`CC1=NNC(=O)C1CCC(=O)N/N=C/c1c(Cl)cccc1Cl` (stereo unspecified) gave MITF act -3.9, APOBEC3A inh -2.3, PHOSPHO1 inh 64.7*, Wnt bcat act -4.3 and A3G deaminase -6.5.
Screening CC(=O)N1CCN(c2ccc(NC(=O)c3cccc(F)c3)cc2)CC1 returned esBAF inh 53.7* and Wnt bcat act 19.4.
`CC(C)c1ccc2nc(NC(=O)C3CC3)sc2c1` gave MITF act 59.6, APOBEC3A inh -1.0, esBAF inh 56.7*, PHOSPHO1 inh 20.2, Wnt bcat act 58.5* and A3G deaminase -1.5.
